Measured values as given in the supplement of paper PMC6555819.

Test system: VDR:RXRa (NR concentration 270 nM, RXRa partner concentration 90 nM)
Test: PBM binding z-score (relative to random genomic background probes); higher = stronger binding; sequences stand for … in GC…GCGATTGACAGCGTAGAATGAAGG
Method: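 Protein-binding microarray (Agilent 4x180K custom design, double-stranded 60-nt probes: 5' GC cap, 34-nt variable region, 24-nt constant primer region; full probe sequence given). Purified or IVT nuclear receptor:RXRα heterodimers (3:1 NR:RXRα, mostly 270:90 nM) or homodimers were incubated for 1 h in PBS with 2% milk and no ligand, then detected with Alexa488 antibodies. Fluorescence from o1-orientation probes (~5 replicates averaged) was converted to z-scores against 500 random hg19 background probes. Variable regions are seed direct-repeat (DR0–DR5) sites, all their single-nucleotide variants and half-site ablations.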

Row | Sequence | PBM binding z-score
1 | ATATGTAGGTTAAGGGTCAATCAGGTTGGTTCGC | 5.61
2 | ACAGACAGGTGAGTGAAGGGAACTCAGCTGGACG | -0.408
3 | ACAGACAGGTGAAGAAGGTAACTCAGGCTATCAT | 0.439
4 | CCGACTGGGGCGTAAGGTTACCATAAGCCAGCCC | 0.154
5 | CAAACTTGGTCACAGAGGTCAAAGTCCGTGCGTA | 6.59
6 | CGTCCAAGGTCACAGGTCAGTGAAGAGATGACGG | 4.91
7 | CGTCCAAGGTCATAGGAGGTCAGTGCAGACAGAT | 6.74
8 | TCGAGTAGGTTAGCGGCATTCAGAATGGCGTCGA | -0.635
9 | CCTTACGCGTCAAGGTTATAGCACGGGTGGTACG | 0.442
10 | CGAACTAGGTCATCCAGTACAGTGAATACATTGA | 5.08
11 | AGTCCAAGTTCAGGACGAGGTAACGTAAAGCACG | 2.51
12 | GTACCAAGGTGAATAGGTCGTTGTTGAGTAGGCG | 0.825
13 | AGAATGAGGTTAAGATCACGGAAACAGAATACAT | 1.41
14 | TCTATTAGTTGCTTAGGGCAACCGAAACAGCGGA | 0.49
15 | GGAACGATGGCAAGTTGATAGCAGAGTTTGATGG | -0.469
16 | CAAACTAGGTCACGGAGGTCAAAGTCCGTGCGTA | 7.92
17 | ATCGCAAGGTCGAGGTGAGTATAGAGAAAGGGAA | 1.43
18 | TCTCGGAGGACTCGAAGGTCAGAGCTTTCCAGAG | 0.759
19 | CGTCCAAGGTCAGCAGGTCGGTGAAAGCGACGTG | 3.71
20 | ATAGAAAGGTCGTGAGGTGAGTATACAGAAAGGC | 3.63

Row | Sequence | PBM binding z-score
21 | GCGACTGGGGCCAAGCAGGTTACCATAAGGTTGG | 0.713
22 | TCTAGTTGGTCAAAGGTCACCCACTCGAAATGCG | 5.09
23 | CCGACTGGGGCAGAAAGATTACCATACCATCCGG | -0.535
24 | TCTAGTAGGCCAGAGGGTCACTCAAGAGGTACGG | 1.91
25 | ATCTCTAGGTAAAGTTGAGTGAAAGATCGATAGA | 0.152
26 | TCAGACAGGAGAAGGTAACTCAGGTACGCAGTCG | 0.714
27 | AGTCAAAGTTCAGGAAGAGGTAACGTAAAGCACG | 2.96
28 | GCATGTAGATCAAGGTTAAGAAAGACTAAGCTAA | 0.22
29 | AGAACCAGGGCAATGAGTTGATAGCACGGGTGGC | 3.6
30 | TTGAGTAGGTTACCAATGGGGCATTCAGCTTTCT | 0.365
31 | CCTTCTGGGCCAAAGGTCATTGATTCCAATGCTC | 4.59
32 | TTACCAAGGTGAGCTGAAGTCGTTGATCCAACTC | -0.383
33 | TCAGAAAGGTGAAGGTAACTCAGGTACGCAGTCG | 1.35
34 | ACTATTAGTTGAGACGAGCGCAACCGATAGGTTG | -0.385
35 | ACAGACAGGTGATGAAGGTAACTTAGGCTATCAT | 0.0593
36 | CGTCCCAGGTCAAAGGTCAGTGAAGAGATGACGG | 6.07
37 | CAAACTAGGTCACAGAGGTCTAAGTCCGTGCGTA | 4.9
38 | CGAACGAGGGTATGAGTTGATAGCAAATGCCGAT | -0.175
39 | GCTGCTAGGTCAGGTTGGCCAGCTAACGGGTACG | 0.052
40 | ATAGGTAGGTTACATCCGGGTCATTCAGGCTATG | 4.21
